# Measurements from PMC13541613, “GHT-SELEX demonstrates unexpectedly high intrinsic sequence specificity and complex DNA binding of many human transcription factors”.
# Biological target: ZNF721 full-length (Homo sapiens, UniProt Q8TF20-2 1-923)
# Assay: HT-SELEX; 20 mM HEPES pH 7, 140 mM KCl, 5 mM NaCl, 1 mM K2HPO4, 2 mM MgSO4, 100 uM EGTA, ZnSO4, 0.1% Tween20; room temperature, 1 h; high values mean tight binding
# Conditions: protein: ivt; tags: eGFP (N-terminal); dsDNA, one strand shown
# Outline: (§1)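 The binding signal is a relative k-mer count in selected reads, and higher values mean tighter binding. To obtain these reads, bead-bound tagged transcription factor (full-length or DNA-binding-domain fragment, produced in HEK293 lysate or cell-free extract) was mixed with a randomized 40-base DNA library for 1 h at room temperature in low-stringency HEPES/KCl buffer with Tween20. Bound DNA was recovered by washing and heat elution, PCR-amplified through successive cycles and sequenced on Illumina (~3 million 60 bp reads per sample).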
# Sequence of ZNF721 full-length (Q8TF20 other isoform, or with tags, fused parts or gaps): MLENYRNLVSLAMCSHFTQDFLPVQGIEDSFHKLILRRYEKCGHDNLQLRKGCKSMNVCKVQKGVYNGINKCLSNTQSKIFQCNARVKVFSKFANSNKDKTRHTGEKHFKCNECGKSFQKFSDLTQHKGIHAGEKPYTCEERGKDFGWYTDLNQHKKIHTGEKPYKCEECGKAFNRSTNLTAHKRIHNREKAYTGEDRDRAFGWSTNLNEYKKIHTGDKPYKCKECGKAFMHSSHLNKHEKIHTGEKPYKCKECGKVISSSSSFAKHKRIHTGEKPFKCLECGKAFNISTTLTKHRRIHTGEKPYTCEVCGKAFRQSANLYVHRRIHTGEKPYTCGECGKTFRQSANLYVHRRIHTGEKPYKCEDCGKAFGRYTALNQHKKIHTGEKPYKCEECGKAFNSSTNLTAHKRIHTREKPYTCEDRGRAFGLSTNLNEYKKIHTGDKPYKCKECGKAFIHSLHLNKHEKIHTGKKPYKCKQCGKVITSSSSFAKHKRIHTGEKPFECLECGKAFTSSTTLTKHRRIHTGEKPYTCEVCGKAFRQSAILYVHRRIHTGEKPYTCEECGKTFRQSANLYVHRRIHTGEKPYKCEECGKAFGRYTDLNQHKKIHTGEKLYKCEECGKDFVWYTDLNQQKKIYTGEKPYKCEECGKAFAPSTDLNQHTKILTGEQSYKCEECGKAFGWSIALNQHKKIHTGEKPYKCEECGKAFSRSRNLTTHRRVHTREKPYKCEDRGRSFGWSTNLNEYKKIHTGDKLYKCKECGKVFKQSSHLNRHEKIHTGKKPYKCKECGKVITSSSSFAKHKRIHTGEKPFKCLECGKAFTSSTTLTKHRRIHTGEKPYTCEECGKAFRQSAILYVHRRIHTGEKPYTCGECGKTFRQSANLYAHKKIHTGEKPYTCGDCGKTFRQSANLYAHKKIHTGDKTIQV
row,Sequence,binding signal [relative 10-mer count]
1,AAAAAACAGG,0.278
2,AAAACAGCAT,0.921
3,ACTGTTTTTC,0.135
4,AAAACAGCCC,0.152
5,CAGTGTATCC,0.208
6,AAAACAGGGT,0.391
7,CCAAAAACAG,0.108
8,AACGCTGCTT,0.207
9,CAGAGTACCC,0.125
10,ACAGCATATC,0.126
11,ATAAAACAGC,0.158
12,AAAAGCAGCG,0.276
13,CAAAAACAGC,0.163
14,AAAAACAGCA,0.778
15,ACAAAACAGT,0.115
16,CAAAGCAGCA,0.112
17,AAAAACAGCC,0.167
18,AAGCAGTGTC,0.13
19,AAAACAGCAG,0.243
20,AAACAGCAGC,0.122

row,Sequence,binding signal [relative 10-mer count]
1,ACAGTGTATC,0.137
2,CCGAAAACAG,0.111
3,ACAAAGCAGC,0.189
4,AAACAGCATA,0.56
5,AAACAGCATT,0.17
6,AACAGTGTAT,0.129
7,AGCAGTGTTG,0.13
8,TAAAACAGCA,0.152
9,AACAAACAGC,0.119
10,AAACAGCACA,0.11
11,CAGCGTTGCC,0.143
12,GAAACACTGC,0.118
13,ACAGTGTTGC,0.13
14,ACAGTGTTTC,0.14
15,AAACTAGCAT,0.118
16,AAAAACAGTG,0.406
17,AAACAGCACT,0.14
18,AAAGCAGTGT,0.513
19,CTGTTTTTTA,0.204
20,AGAAAACAGC,0.251

# Biological target: ZNF721 DBD2 (Homo sapiens, UniProt Q8TF20-2 395-923)
# Sequence (Q8TF20 383-911): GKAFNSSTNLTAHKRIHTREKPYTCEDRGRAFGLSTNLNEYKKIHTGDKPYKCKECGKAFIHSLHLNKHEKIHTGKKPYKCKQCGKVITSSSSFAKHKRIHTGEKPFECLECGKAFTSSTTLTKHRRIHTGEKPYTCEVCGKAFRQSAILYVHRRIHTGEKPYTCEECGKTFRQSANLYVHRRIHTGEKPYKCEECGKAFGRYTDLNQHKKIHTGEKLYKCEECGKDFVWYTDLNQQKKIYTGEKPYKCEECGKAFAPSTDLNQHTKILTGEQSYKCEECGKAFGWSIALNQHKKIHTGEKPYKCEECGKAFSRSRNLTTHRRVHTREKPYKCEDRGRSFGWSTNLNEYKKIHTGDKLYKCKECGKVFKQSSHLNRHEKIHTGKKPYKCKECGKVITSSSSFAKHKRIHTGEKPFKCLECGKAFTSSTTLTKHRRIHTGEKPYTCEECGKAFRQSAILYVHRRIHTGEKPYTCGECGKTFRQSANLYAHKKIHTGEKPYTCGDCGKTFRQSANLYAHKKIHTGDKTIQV
# Assay: as above
# Conditions: protein: ivt; tags: eGFP (N-terminal); dsDNA, one strand shown
# Outline: as §1
row,Sequence,binding signal [relative 10-mer count]
1,AAAAAACAGG,0.289
2,AAAACAGCAT,1
3,ACTGTTTTTC,0.17
4,AAAACAGCCC,0.156
5,CAGTGTATCC,0.401
6,AAAACAGGGT,0.506
7,CCAAAAACAG,0.144
8,AACGCTGCTT,0.327
9,CAGAGTACCC,0.18
10,ACAGCATATC,0.174
11,ATAAAACAGC,0.214
12,AAAAGCAGCG,0.326
13,CAAAAACAGC,0.251
14,AAAAACAGCA,0.785
15,ACAAAACAGT,0.123
16,CAAAGCAGCA,0.132
17,AAAAACAGCC,0.172
18,AAGCAGTGTC,0.151
19,AAAACAGCAG,0.264
20,AAACAGCAGC,0.135

row,Sequence,binding signal [relative 10-mer count]
1,ACAGTGTATC,0.202
2,CCGAAAACAG,0.217
3,ACAAAGCAGC,0.238
4,AAACAGCATA,0.657
5,AAACAGCATT,0.254
6,AACAGTGTAT,0.199
7,AGCAGTGTTG,0.223
8,TAAAACAGCA,0.177
9,AACAAACAGC,0.0709
10,AAACAGCACA,0.109
11,CAGCGTTGCC,0.423
12,GAAACACTGC,0.188
13,ACAGTGTTGC,0.341
14,ACAGTGTTTC,0.272
15,AAACTAGCAT,0.175
16,AAAAACAGTG,0.517
17,AAACAGCACT,0.201
18,AAAGCAGTGT,0.632
19,CTGTTTTTTA,0.282
20,AGAAAACAGC,0.322
